nsP2pro primary – blocks chikungunya virus nsP2 protease peptide cleavage; FRET peptide cleavage, nsP2pro, fluorescence 1 h; Potency, µM (top dose mostly 24.9 µM), without a hit: at the top dose activity change, negative = inhibition, most hits filed as inhibitors; 31,000 compounds, 1.1% hits; also: nearly all actives have a fitted effect of over 60% in size
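Enzyme 150 nM, substrate 2.5 uM (both final); Tris-HCl 10 mM pH 8.0 + 0.01% Tween 20; cpd up to 25 uM, 7 pts; 15 min preinc., 1 h RT; fluorescence ex 525/em 598.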
nsP2 cell sec – cell-based CHIKV nsP2 protease inhibition, secondary | AID 1964100 | 450 compounds, 10% hits | Potency, µM (titrated, usually from 51.1 µM), for the others: top-dose activity change, negative = inhibition, actives largely listed as inhibitors | cell-based CHIKV nsP2 protease reporter assay | shares compounds with nsP2pro primary; also: nearly all actives have a fitted effect of over 70% in size
NSP2 full ctr – inhibits full-length CHIKV NSP2 enzyme. shares compounds with nsP2pro primary. Full-length CHIKV NSP2 protease enzymatic counterscreen. Potency, µM (series often up to 50.7 µM), without a hit: at the top dose activity change, negative = inhibition, actives largely listed as inhibitors. 410 compounds, 39% hits. AID 1964101; also: nearly all actives have a fitted effect of over 65% in size
Furin counterscr – inhibits human furin in a CHIKV nsP2 protease selectivity counterscreen; shares compounds with nsP2pro primary; Recombinant human furin enzymatic counterscreen, fluorogenic substrate; Potency, µM (top dose mostly 50.6 µM), for the others: top-dose activity change, negative = inhibition, most hits filed as inhibitors; 410 compounds, 6% hits; AID 1964102
nsP2 NS23 pep – blocks CHIKV nsP2 protease cleavage of endogenous NS2/3 peptide | shares compounds with nsP2pro primary | Purified CHIKV nsP2 protease, endogenous NS2/3 peptide cleavage | Potency, µM (highest dose often 51 µM), for inactives: top-dose activity change, negative = inhibition, most hits filed as inhibitors | 410 compounds, 34% hits | AID 1964103; also: nearly all actives have a fitted effect of over 55% in size
Papain cs – inhibits papain in a CHIKV nsP2 protease selectivity counterscreen; shares compounds with nsP2pro primary; AID 1964104; 410 compounds, 5% hits; purified papain protease activity, enzymatic inhibition; Potency, µM (titrated, usually from 51 µM), for inactives: at the top dose activity change, negative = inhibition, usual class: inhibitors
nsP2pro conf qHTS – CHIKV nsP2 protease inhibition, confirmatory qHTS; shares compounds with nsP2pro primary; CHIKV nsP2 protease enzymatic activity, qHTS; Potency, µM (doses to about 25.5 µM), for inactives: at the highest dose activity change, negative = inhibition, most hits filed as inhibitors; 410 compounds, 43% hits; also: nearly all actives have a fitted effect of over 75% in size
HCV NS3 4A cs – inhibits HCV NS3/4A protease in an nsP2pro selectivity counterscreen; shares compounds with nsP2pro primary; HCV NS3/4A protease biochemical counterscreen; Potency, µM (doses to about 50.9 µM), most hits filed as inhibitors; 410 compounds, 20% hits; AID 1964106; also: nearly all actives have a fitted effect of over 55% in size
The depositor's hits bear a star; i = inactive; ? = inconclusive; [ ] = dose if it differs, or a comment. The entries come from a sample that favours hits as a whole. Calls follow the shape of the full dose curve. % is scaled to controls: 0 for no effect and ±100 for the full control effect; potency is read from the fitted curve at half-maximal effect.

SMILES	nsP2pro primary	others
COC1=Cc2c(nc3n(c2=O)C(C)C(=O)NC3(O)C(C)C)OC=C1 (stereo unspecified)	?	nsP2 cell sec=-3.7%[33.5 µM];NSP2 full ctr=-0.1%[33.5 µM];Furin counterscr=-12.8%[33.5 µM];nsP2 NS23 pep=-23.1%[33.5 µM];Papain cs=-12.7%[33.5 µM];nsP2pro conf qHTS=?;HCV NS3 4A cs=i
Cc1nc(NC(=O)N2CCC[C@H]2C(N)=O)sc1-c1ccnc(C(C)(C)C(F)(F)F)c1	-17.5%
Oc1cccc2cc(-c3ccccc3)cnc12	i
CC1=C(C(=O)Nc2nc3ccccc3s2)C2(CCCC2)N=C(Nc2nc3ccccc3o2)N1	-6.9%
Cc1ccc(CCNC(=O)c2c(C)nn(-c3ccc(F)cc3)c2-n2cccc2)cc1	-16.6%
COC(=O)C1=COC(O[C@@H]2O[C@H](CO)[C@@H](O)[C@H](O)[C@H]2O)/C(=C\COC(=O)c2ccc(OC3OC(CO)C(O)C(O)C3O)c(OC)c2)C1CC(=O)OCCc1ccc(O)cc1 (stereo partly specified)	15.1%[5.1 µM]
Cn1cc(-c2cnn3c(N)c(Br)c([C@@H]4CCCNC4)nc23)cn1	15.9%
CCCc1ccc(OCC(=O)Nc2scc(-c3cccs3)c2C(=O)OC)cc1	-31.7%
CC(C)=CCC[C@](C)(O)[C@H]1CC[C@]2(C)[C@@H]1[C@H](O)C[C@@H]1[C@@]3(C)CC[C@H](O)C(C)(C)[C@@H]3CC[C@]12C	-27.1%
O=S(=O)(NCCSc1nnnn1-c1ccccc1)c1ccc(F)cc1	3.2%
N=c1c2c(ccn1-c1ccccc1)Oc1ccc3ccccc3c1C2c1ccccc1 (stereo unspecified)	-16.8%
CCCNC(=O)N[C@@H]1CCC[C@@H](C(=O)N(CC)CC)CC(=O)N(C)C1	5.62µM*	nsP2 cell sec=8.6%;NSP2 full ctr=23.7µM*;Furin counterscr=?;nsP2 NS23 pep=16.8µM*;Papain cs=-3.1%;nsP2pro conf qHTS=8.19µM*;HCV NS3 4A cs=?
C[C@H](O)[C@H](O)[C@@H](O)[C@@H](O)C=O	-11.7%
CC(C)(C)c1ccc(CN2CC3(COCC2=O)CN(c2cnccn2)C3)cc1	i
O=C(NC1CC1)[C@@H]1CN(CCCc2ccccc2)C[C@H]1CO	-14.9%
CC1CCc2c(sc(NC(=O)COc3ccccc3)c2C(=O)Nc2ccccc2Cl)C1 (stereo unspecified)	-2.9%
Nc1cccc([S+](=O)([O-])N2CCCN([S+](=O)([O-])c3cccc(N)c3)CC2)c1	1.9%
Cc1ccsc1CN1CCc2nc(Nc3ccccc3)ncc2C1	1.8%
Cc1cc(C)c(S(=O)(=O)N(CCc2cccc(Br)c2)Cc2ccc(-c3cccc(S(C)(=O)=O)c3)cc2)c(C)c1	6.8%
O=C(c1ccc(-c2ccc(Cl)cc2)o1)N(Cc1ccccn1)c1ccc(N2CCNCC2)cc1	0.9%
O=C1Nc2ccccc2CN(C/C=C/c2ccccc2)C12CCNC2 (stereo unspecified)	-8.2%
CC(C)n1cnnc1CC1CCN(S(=O)(=O)Cc2ccccc2)C1 (stereo unspecified)	-0.7%
CC(C)(O)c1ccn2c(-c3ccc(F)c(-c4ccc(F)cc4C#N)c3)cnc2c1F	-1.8%
O=c1cc(-c2ccc(O)c(O)c2)oc2c([C@@H]3O[C@H](CO)[C@@H](O)[C@H](O)[C@H]3O)c(O)cc(O)c12	-2.9%
COc1ccc(Cl)cc1NC(=O)CCC1CCCN(C(=O)c2ccnn2C)C1 (stereo unspecified)	i
CCN(CCc1cn(C)cn1)c1ncnc2ccc(-c3ccc4c(c3)OCO4)cc12	i
COC(=O)c1ccc(Cn2nnc3sc4c(c3c2=O)CCCC4)cc1	-22.4%
Cc1cc(C)nc(NC(=S)N2CCN(c3ccc4cn(C)nc4c3)CC2)c1	i
